Test results published in PubChem BioAssay (NCATS).
Results filed as inconclusive are left out. The source made the active and inactive calls. The call rests on the fitted dose curve; in most records, active means well fitted curve in the direction sought with a large enough effect; inconclusive means small, poorly fitted or top-dose-only effect, or another doubt; inactive means no such curve, though single readings can be large; an effect the other way counts as inactive or inconclusive.

Legend:
OV90 = experiment: Primary qHTS to identify gynecologic anti-cancer compounds using libraries of approved drugs and bioactive compounds (AID 1345084); conditions: Gynecologic cancer cell panel viability, ATPlite luminescence, 48 h; series mostly up to 57.5 µM; further: nearly all actives have a fitted effect of over 55% in size; on activity change, negative = cytotoxicity: on the % scale 0 is the no-effect control and ±100 the full control effect
In short: (§1)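 ATP-based viability (ATPlite), 1,000 cells/well, 16 h pre-incubation, 48 h compound at 37 C, 5% CO2, 15 min RT before read.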

PA-1 = experiment: as above; conditions: Gynecologic cancer cell panel viability, ATPlite luminescence, 48 h; series mostly up to 57.5 µM
In short: as §1

SKOV3 = experiment: as above; conditions: Gynecologic cancer cell panel viability, ATPlite luminescence, 48 h; series mostly up to 57.5 µM
In short: as §1

Tov-21-G = experiment: as above; conditions: Gynecologic cancer cell panel viability, ATPlite luminescence, 48 h; series mostly up to 57.5 µM
In short: as §1

Tov112D = experiment: as above; conditions: Gynecologic cancer cell panel viability, ATPlite luminescence, 48 h; series mostly up to 57.5 µM
In short: as §1

[1] = qHTS assay to identify inhibitors of the type 1 interferon - major histocompatibility complex class I in skeletal muscle: Counter screen cell viability and HiBit confirmation (AID 1347412); conditions: iHSKM muscle cells + IFN-b, HiBiT or CellTiter-Glo, 24 h; for Potency: HiBiT; for activity change, negative = inhibition: Viability, at 45.9 µM (top of the series); on activity change, negative = inhibition: on the % scale 0 is the no-effect control and ±100 the full control effect; on all read-outs here: nearly all actives have a fitted effect of over 60% in size
In short: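 After 24 h with human IFN-beta (4 ng/ml) and compound titrations (top 46 uM final, 1:3, 12 points), HLA-B HiBit myoblasts were lysed for either Nano-Glo HiBiT luminescence or CellTiter Glo viability on paired plates.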

astro = experiment: Drug repurposing screens with cells derived from glioblastoma tumor samples (AID 1345199); conditions: viability, ATP luminescence, 48 h; series mostly up to 45.9 µM; further: nearly all actives have a fitted effect of over 40% in size
In short: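 Primary testing used CD133+ neurospheres from four GBM patients, seven concentrations, 48 h exposure and ATP-based viability; confirmation added three slower-growing patient lines.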
Potency means the concentration at half of the fitted maximal effect.

C=CC(=O)Nc1cccc(Oc2nc(Nc3ccc(N4CCN(C)CC4)cc3)ncc2Cl)c1
inactive: Potency (OV90)
active: Potency (PA-1) 8.91 µM | Potency (SKOV3) 3.16 µM | Potency (Tov-21-G) 8.91 µM | Potency (Tov112D) 5.62 µM

CC(=O)c1c(C)c2cnc(Nc3ccc(N4CCNCC4)cn3)nc2n(C2CCCC2)c1=O
inactive: activity change, negative = cytotoxicity (OV90) 15% [at 6.55 µM] | activity change, negative = cytotoxicity (PA-1) -9.61% [at 6.55 µM] | activity change, negative = cytotoxicity (SKOV3) 4.84% [at 6.55 µM] | activity change, negative = cytotoxicity (Tov-21-G) -13.1% [at 6.55 µM] | activity change, negative = cytotoxicity (Tov112D) -4.97% [at 6.55 µM]

CNC(=O)CN1CCC(Oc2cc3c(Nc4cccc(Cl)c4F)ncnc3cc2OC)CC1
active: Potency (SKOV3) 14.1 µM
inactive: Potency (OV90) | Potency (PA-1) | Potency (Tov112D)

CCCNC(=O)Nc1ccc(Oc2ncnc3cc(OC)c(OC)cc23)cc1Cl
inactive: Potency (OV90) | Potency (PA-1) | Potency (SKOV3) | Potency (Tov-21-G) | Potency (Tov112D)

COc1cc2c(Nc3ccc(NC(=O)c4ccccc4)cc3)ncnc2cc1OCCCN1CCOCC1
active: Potency (OV90) 25.1 µM | Potency (SKOV3) 11.2 µM
inactive: Potency (PA-1) | Potency (Tov112D)

CNC(=O)c1ccc(-c2cnc3ncc(Cc4ccc5ncccc5c4)n3n2)cc1F
inactive: Potency (OV90) | Potency (PA-1) | Potency (SKOV3) | Potency (Tov-21-G) | Potency (Tov112D)

COc1cc2c(NC3CCN(C(C)C)CC3)nc(C3CCCCC3)nc2cc1OCCCN1CCCC1
active: Potency (OV90) 11.2 µM | Potency (PA-1) 31.6 µM | Potency (SKOV3) 12.6 µM | Potency (Tov112D) 22.4 µM

O=C(Nc1cc(C(F)(F)F)cc(C(F)(F)F)c1)c1cc(Cl)ccc1O
active: Potency (OV90) 8.91 µM | Potency (PA-1) 1.58 µM | Potency (SKOV3) 3.55 µM | Potency (Tov-21-G) 8.91 µM | Potency (Tov112D) 3.55 µM | Potency [1] 15.7 µM

Clc1cccc(-c2nnnn2Cc2cccnc2)c1Cl
inactive: Potency (OV90) | Potency (PA-1) | Potency (SKOV3) | Potency (Tov-21-G) | Potency (Tov112D)

CCCCCN(CCC12CC3CC(CC(C3)C1)C2)C(=O)NCCCc1ccncc1
inactive: Potency (OV90) | Potency (PA-1) | Potency (SKOV3) | Potency (Tov-21-G) | Potency (Tov112D)

COc1cccc(Nc2c(C(N)=O)cnc3c(C)cc(S(=O)(=O)c4cccc(C(=O)N(C)C)c4)cc23)c1
inactive: Potency (OV90) | Potency (PA-1) | Potency (SKOV3) | Potency (Tov-21-G) | Potency (Tov112D)

COc1ccc2c(OCc3nnc4ccc(-c5ccccc5)nn34)ccnc2c1
inactive: Potency (OV90) | Potency (PA-1) | Potency (Tov-21-G) | Potency (Tov112D)

O=c1c2ccccc2nc2n1CCc1c-2[nH]c2ccccc12
inactive: Potency (OV90) | Potency (PA-1) | Potency (Tov-21-G) | Potency (Tov112D)

Nc1nc(NCCNc2ncc(-n3ccnc3)c(-c3ccc(Cl)cc3Cl)n2)ccc1[N+](=O)[O-]
inactive: Potency (OV90) | Potency (PA-1) | Potency (SKOV3) | Potency (Tov-21-G) | Potency (Tov112D) | activity change, negative = inhibition [1] -15.1%
active: Potency [1] 15.7 µM

CCNC(=O)Nc1ccc2ncc(Nc3ccc(C)cc3)nc2n1
inactive: Potency (OV90) | Potency (PA-1) | Potency (SKOV3) | Potency (Tov-21-G) | Potency (Tov112D)

NC(=O)Nc1cc(-c2cccc(F)c2)sc1C(=O)N[C@H]1CCCNC1
active: Potency (OV90) 2.82 µM | Potency (PA-1) 2.82 µM | Potency (SKOV3) 0.631 µM | Potency (Tov112D) 1.78 µM | Potency [1] 1.76 µM

Cc1ccc(CN2CCNCC2)cc1NC(=O)CNc1ccc(F)c(F)c1
inactive: Potency (OV90) | Potency (PA-1) | Potency (SKOV3) | Potency (Tov-21-G) | Potency (Tov112D)

Nc1nccc(Oc2ccc(NC(=O)c3c[nH]cc(-c4ccc(F)cc4)c3=O)cc2F)c1Cl
inactive: Potency (OV90) | Potency (PA-1) | Potency (Tov-21-G) | Potency (Tov112D)

C=CC(=O)Nc1cc2c(Nc3ccc(F)c(Cl)c3)ncnc2cc1OCCCN1CCOCC1
inactive: Potency (OV90) | Potency (PA-1) | Potency (Tov112D) | activity change, negative = inhibition [1] -26.8%
active: Potency (SKOV3) 3.16 µM | Potency (astro) 11.2 µM | Potency [1] 15.7 µM

Cn1cc(-c2ccncc2)c(-c2ccc(OCc3ccc4ccccc4n3)cc2)n1
inactive: Potency (OV90) | Potency (PA-1) | Potency (Tov-21-G) | Potency (Tov112D)

CN(C1CCc2c(c3ccccc3n2CC(=O)O)C1)S(=O)(=O)c1ccc(F)cc1 (stereo not drawn)
inactive: Potency (OV90) | Potency (PA-1) | Potency (SKOV3) | Potency (Tov-21-G) | Potency (Tov112D)
